Results from PubChem BioAssay (Tox21).
Results filed as inconclusive are left out. Entries that show only a call come without a potency. The source made the active and inactive calls. Unless noted, the call rests on the fitted dose curve.

How the values were obtained:
[1] = Nuclear factor erythroid 2-related factor 2/antioxidant responsive element (Nrf2/ARE) small molecule agonists: luciferase reporter gene qHTS assay in human keratinocytes (AID 1919969); further: nearly all actives have a fitted effect of over 35% in size; further: potency means the concentration at half of the fitted maximal effect
[2] = target: KiSS-1 receptor (Homo sapiens) (UniProt Q969F8); test: Human kisspeptin (KISS1R) small molecule agonists, calcium flux assay in KISS1R-HEK293 cells (AID 1920064; active means well fitted activation curve with a large enough effect in the repeat runs)
Sequence of KiSS-1 receptor (Homo sapiens) (Q969F8 whole entry, looked up): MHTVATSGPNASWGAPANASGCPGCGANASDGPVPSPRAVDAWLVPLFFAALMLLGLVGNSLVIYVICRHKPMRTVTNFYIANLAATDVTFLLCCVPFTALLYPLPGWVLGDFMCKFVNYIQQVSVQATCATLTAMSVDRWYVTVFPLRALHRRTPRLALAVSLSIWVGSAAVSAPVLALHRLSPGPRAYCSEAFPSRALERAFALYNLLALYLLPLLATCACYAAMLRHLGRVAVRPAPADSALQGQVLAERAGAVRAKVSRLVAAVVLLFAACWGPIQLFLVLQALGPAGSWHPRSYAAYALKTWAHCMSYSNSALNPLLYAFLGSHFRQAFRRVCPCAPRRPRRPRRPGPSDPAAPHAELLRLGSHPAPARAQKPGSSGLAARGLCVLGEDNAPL
Summary of the method: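 Measures KISS1R agonism through calcium-sensitive dye fluorescence in stably transfected HEK293 cells, read for 3 min after pin-tool compound delivery; 15-point titrations in triplicate.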

[3] = G protein-coupled receptor (GPCR) small molecule agonists, calcium flux assay: HEK293 wild type cell line counter screen (AID 1920065)
Summary of the method: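 Readout: fluorescence at 480 nm excitation/540 nm emission, sampled at 1 s intervals for 3 min. Cells had been cultured 18 h, then dye-loaded 1 h at 37 C before compound or ATP addition.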

[4] = p53 small molecule agonists, cell-based qHTS assay with human liver microsomes: qHTS cell viability counter screen (AID 1963579); further: nearly all actives have a fitted effect of over 45% in size
Summary of the method: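 Luminescent CellTiter-Glo read-out, 30 min at room temperature, gauged cytotoxicity in p53RE-bla cells exposed 16 h at 37 C to DMSO-dissolved compounds with metabolic activation by human liver microsomes and NADPH, each 0.5 mg/mL final.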

[5] = p53 small molecule agonists, cell-based qHTS assay with rat liver microsomes: qHTS cell viability counter screen (AID 1963580); further: nearly all actives have a fitted effect of over 45% in size
Summary of the method: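 Viability is assessed in parallel with the p53 reporter read: HCT-116 p53RE-bla cells receive compounds plus rat microsomes and NADPH (0.5 mg/mL final apiece), incubate 16 h at 37 C, and then CellTiter-Glo luminescence is recorded.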

[6] = p53 small molecule agonists, cell-based qHTS assay: qHTS cell viability counter screen (AID 1963581); further: nearly all actives have a fitted effect of over 45% in size
Summary of the method: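 In the same plates used for the p53 bla reporter, HCT-116 cells given compounds for 16 h at 37 C received CellTiter-Glo; luminescence was recorded 30 min later at room temperature.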

[7] = target: Muscarinic acetylcholine receptor M1 (Homo sapiens) (UniProt P11229); test: Cholinergic receptor muscarinic 1 (CHRM1) small molecule antagonists, cell-based qHTS assay (AID 1963588); further: nearly all actives have a fitted effect of over 40% in size
Sequence of Muscarinic acetylcholine receptor M1 (Homo sapiens) (P11229 whole entry, looked up): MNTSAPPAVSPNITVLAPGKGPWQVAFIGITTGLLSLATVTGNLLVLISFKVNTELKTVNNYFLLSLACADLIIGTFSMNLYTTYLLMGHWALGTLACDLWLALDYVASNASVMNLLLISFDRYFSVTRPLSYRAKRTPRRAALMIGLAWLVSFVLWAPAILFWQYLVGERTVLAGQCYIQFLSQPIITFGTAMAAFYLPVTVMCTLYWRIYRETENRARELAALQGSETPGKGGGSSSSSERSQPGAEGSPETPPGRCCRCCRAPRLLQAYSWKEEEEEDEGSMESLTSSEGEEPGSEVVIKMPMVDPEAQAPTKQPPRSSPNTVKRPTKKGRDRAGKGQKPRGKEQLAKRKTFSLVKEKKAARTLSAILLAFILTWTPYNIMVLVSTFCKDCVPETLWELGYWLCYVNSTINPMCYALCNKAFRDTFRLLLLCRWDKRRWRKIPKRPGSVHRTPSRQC
Summary of the method: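 CHRM1-CHO calcium-flux assay, antagonist mode. Cells were seeded 18 h, dye-loaded 1 h at 37 C and given compound for 5 min at RT, then acetylcholine was added at 50nM. FDSS fluorescence was read 3 min; 15 concentrations, three runs.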

[8] = target: Muscarinic acetylcholine receptor M1 (Homo sapiens) (UniProt P11229); test: Cholinergic receptor muscarinic 1 (CHRM1) small molecule agonists, cell-based qHTS assay (AID 1963589); further: nearly all actives have a fitted effect of over 35% in size
Summary of the method: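 Each compound was tested at 15 concentrations across three independent runs on dye-loaded CHO cells stably expressing human CHRM1, reading intracellular calcium fluorescence kinetically at 1 sec intervals.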

[9] = target: Beta-2 adrenergic receptor (Homo sapiens) (UniProt P07550); test: Adrenergic beta2 receptor (ADRB2) small molecule antagonists, cell-based qHTS assay (AID 1963592); further: nearly all actives have a fitted effect of over 50% in size; further: potency means the concentration at half of the fitted maximal effect
Sequence of Beta-2 adrenergic receptor (Homo sapiens) (P07550 whole entry, looked up): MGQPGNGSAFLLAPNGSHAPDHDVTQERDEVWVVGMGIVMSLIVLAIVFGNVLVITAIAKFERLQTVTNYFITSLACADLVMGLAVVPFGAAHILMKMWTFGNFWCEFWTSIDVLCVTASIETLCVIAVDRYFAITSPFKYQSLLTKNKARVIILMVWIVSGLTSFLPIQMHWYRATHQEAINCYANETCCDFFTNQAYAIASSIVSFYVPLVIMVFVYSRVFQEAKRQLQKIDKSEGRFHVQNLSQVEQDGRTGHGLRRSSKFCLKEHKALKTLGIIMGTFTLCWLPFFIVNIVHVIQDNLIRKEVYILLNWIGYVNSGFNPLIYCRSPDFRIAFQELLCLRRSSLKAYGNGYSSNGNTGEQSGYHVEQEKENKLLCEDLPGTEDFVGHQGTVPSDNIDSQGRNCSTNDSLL
Summary of the method: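 Cells (CHO, stable ADRB2 overexpression) incubated 18-20hr at 37C; compounds added from DMSO; agonist mix (1nM isoproterenol, 100uM IBMX, 25uM Ro-20-1724) added; 0.5hr RT; d2-cAMP and anti-cAMP-cryptate added; 1hr RT; 665/615 nm read.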

[10] = target: D(2) dopamine receptor (Homo sapiens) (UniProt P14416); test: Dopamine D2 receptor (DRD2) small molecule agonists, cell-based qHTS assay (AID 1963594); further: nearly all actives have a fitted effect of over 35% in size
Sequence of D(2) dopamine receptor (Homo sapiens) (P14416 whole entry, looked up): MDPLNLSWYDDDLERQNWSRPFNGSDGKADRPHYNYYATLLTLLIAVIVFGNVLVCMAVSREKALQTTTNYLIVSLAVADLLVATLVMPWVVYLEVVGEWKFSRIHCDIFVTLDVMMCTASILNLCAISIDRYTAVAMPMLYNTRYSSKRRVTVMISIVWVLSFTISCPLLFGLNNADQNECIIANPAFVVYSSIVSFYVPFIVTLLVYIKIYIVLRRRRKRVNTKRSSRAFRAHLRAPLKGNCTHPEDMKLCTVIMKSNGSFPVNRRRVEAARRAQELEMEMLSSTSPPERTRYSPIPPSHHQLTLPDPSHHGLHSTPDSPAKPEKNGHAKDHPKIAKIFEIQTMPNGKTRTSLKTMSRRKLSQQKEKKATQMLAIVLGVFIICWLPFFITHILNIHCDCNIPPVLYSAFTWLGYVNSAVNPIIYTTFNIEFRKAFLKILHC
Summary of the method: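 HEK293 cells stably expressing human DRD2, pre-treated with PDE inhibitor Ro20-1724 (0.1 mM final) and compound 10 min at room temperature, then stimulated with NKH477 (200nM […]) for 30 min. cAMP read by HTRF (665/620 nm).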

[11] = target: D(2) dopamine receptor (Homo sapiens) (UniProt P14416); test: Dopamine D2 receptor (DRD2) small molecule antagonists, cell-based qHTS assay (AID 1963595; active means well fitted inhibition curve with a large enough effect in the signal ratio in the repeat runs, with a control signal flat; the % refers to the signal ratio)
Summary of the method: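 DRD2-HEK293; 0.1 mM Ro20-1724; cpd 10 min RT; NKH477 200 nM + quinpirole 12 nM, 30 min RT; HTRF cAMP (cAMP-d2/anti-cAMP cryptate), 665/620 nm ratio after 1 h.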

[12] = target: Gonadotropin-releasing hormone receptor (Homo sapiens) (UniProt P30968); test: Human gonadotropin-releasing hormone receptor (GnRHR) small molecule agonists, calcium flux assay in GnRHR-HEK293 cells (AID 1920063); further: nearly all actives have a fitted effect of over 35% in size
Sequence of Gonadotropin-releasing hormone receptor (Homo sapiens) (P30968 whole entry, looked up): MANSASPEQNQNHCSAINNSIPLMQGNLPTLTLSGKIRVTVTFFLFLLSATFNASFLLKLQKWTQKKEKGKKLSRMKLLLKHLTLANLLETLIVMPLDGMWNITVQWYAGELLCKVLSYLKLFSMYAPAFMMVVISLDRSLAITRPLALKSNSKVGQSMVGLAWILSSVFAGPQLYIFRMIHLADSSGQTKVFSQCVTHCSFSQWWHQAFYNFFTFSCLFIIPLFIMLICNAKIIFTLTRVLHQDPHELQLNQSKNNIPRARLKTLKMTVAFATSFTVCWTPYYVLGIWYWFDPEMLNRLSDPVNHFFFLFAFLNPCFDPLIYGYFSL
Summary of the method: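 Fluorescence kinetics (480 nm excitation, 540 nm emission; 3 min, 1 s steps) report calcium mobilisation in human GnRHR-HEK293 cells in agonist mode. Dye incubation: 1 h, 37 C.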

[13] = p53 small molecule agonists, cell-based qHTS assay with human liver microsomes (AID 1963577);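 further: p53 response element beta-lactamase reporter cells with liver microsomes plus NADPH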
Summary of the method: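 p53RE-bla cells; 5 h settle, 37 C/5% CO2; cpd + HLM 0.5 mg/mL + NADPH 0.5 mg/mL (final); 16 h 37 C; LiveBLAzer 2 h RT dark; fluorescence readout.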

[14] = p53 small molecule agonists, cell-based qHTS assay with rat liver microsomes (AID 1963578)
Summary of the method: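 Rat liver microsome activation: microsomes 0.5 mg/mL, NADPH 0.5 mg/mL final; p53RE-bla cells, 16 h 37 C; LiveBLAzer readout, 2 h RT dark.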

[15] = p53 small molecule agonists, cell-based qHTS assay (AID 1963582; active means well fitted activation curve with a large enough effect in the signal ratio in the repeat runs, not every such curve was filed as active; the % refers to the signal ratio)
Summary of the method: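 Compounds are pin-transferred in DMSO onto p53RE-bla cells and incubated 16 h at 37 C. The B/G FRET beta-lactamase substrate is then applied for 2 h at RT and fluorescence recorded.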

[16] = target: 5-hydroxytryptamine receptor 2A (Homo sapiens) (UniProt P28223); test: 5-hydroxytryptamine receptor 2A (HTR2A) small molecule antagonists, cell-based qHTS assay (AID 1963586); further: nearly all actives have a fitted effect of over 45% in size
Sequence of 5-hydroxytryptamine receptor 2A (Homo sapiens) (P28223 whole entry, looked up): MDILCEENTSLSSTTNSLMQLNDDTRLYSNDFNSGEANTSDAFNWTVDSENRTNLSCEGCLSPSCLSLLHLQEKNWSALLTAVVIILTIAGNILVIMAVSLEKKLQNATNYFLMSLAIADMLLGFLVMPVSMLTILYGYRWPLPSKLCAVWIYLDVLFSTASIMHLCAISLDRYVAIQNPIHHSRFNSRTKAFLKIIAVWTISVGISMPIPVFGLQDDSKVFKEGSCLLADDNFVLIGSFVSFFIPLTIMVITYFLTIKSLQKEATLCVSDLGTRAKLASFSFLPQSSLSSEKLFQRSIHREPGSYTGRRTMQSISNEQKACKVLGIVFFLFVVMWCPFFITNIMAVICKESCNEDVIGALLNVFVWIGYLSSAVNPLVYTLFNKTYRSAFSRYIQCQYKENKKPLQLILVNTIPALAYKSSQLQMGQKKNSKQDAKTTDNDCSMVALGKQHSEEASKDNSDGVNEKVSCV
Summary of the method: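 Antagonist-mode intracellular calcium assay: DOI (4 nM) added after 5 min compound pre-incubation at room temperature to dye-loaded HTR2A-CHO cells. Fluorescence followed for 3 min, sampled every second.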

[17] = target: 5-hydroxytryptamine receptor 2A (Homo sapiens) (UniProt P28223); test: 5-hydroxytryptamine receptor 2A (HTR2A) small molecule agonists, cell-based qHTS assay (AID 1963587); further: nearly all actives have a fitted effect of over 30% in size
Summary of the method: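 CHO cells stably expressing human HTR2A, plated 18 h, loaded with calcium dye 1 h at 37 C. Agonist mode: compounds added and intracellular calcium fluorescence recorded kinetically for 2 min at 1 sec intervals.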

[18] = cAMP Responsive Elements (CRE) small molecule agonists, cell-based qHTS assay (AID 1963590)
Summary of the method: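 Cell line: CRE-bla HEK 293T; medium DMEM/10% dialyzed FBS/0.1 mM NEAA/1 mM pyruvate/25 mM HEPES; 3 h compound exposure; beta-lactamase FRET readout after 2 h substrate loading at RT.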

[19] = cAMP Responsive Elements (CRE) small molecule antagonists, cell-based qHTS assay (AID 1963591; active means well fitted inhibition curve with a large enough effect in the signal ratio in the repeat runs, not every such curve was filed as active; the % refers to the signal ratio)
Summary of the method: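 Inhibition of NKH477-driven (0.25 uM final) CRE-beta-lactamase signal in HEK293T cells, 3 h compound exposure at 37 °C, detected by FRET substrate fluorescence.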

[20] = target: Beta-2 adrenergic receptor (Homo sapiens) (UniProt P07550); test: Adrenergic beta2 receptor (ADRB2) small molecule agonists, cell-based qHTS assay (AID 1963593);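 further: CHO cells stably overexpressing human ADRB2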
Summary of the method: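 CHO cells stably over-expressing ADRB2 were plated overnight at 37C, then dosed with compounds plus a stimulation mix containing 100uM IBMX and 25uM Ro-20-1724 for 0.5hr at room temperature. cAMP was measured by HTRF competition, 1hr.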

SMILES | Potency [1] | Potency [2] | Potency [3] | Potency [4] | Potency [5] | Potency [6] | Potency [7] | Potency [8] | Potency [9] | Potency [10] | Potency [11] | Potency [12] | Potency [13] | Potency [14] | Potency [15] | Potency [16] | Potency [17] | Potency [18] | Potency [19] | Potency [20]
C=C1C(=C/C=C2\CCC[C@]3(C)[C@@H]([C@H](C)/C=C/[C@@H](O)C4CC4)CC[C@@H]23)C[C@@H](O)C[C@@H]1O | inactive | inactive | inactive | inactive | inactive | inactive | inactive | inactive | inactive | inactive | inactive | – | – | – | – | – | – | – | – | –
CCC(C)OC(=O)N1CCCCC1CCO (stereo not given) | – | inactive | inactive | inactive | inactive | inactive | inactive | inactive | inactive | inactive | inactive | inactive | inactive | inactive | inactive | inactive | inactive | inactive | inactive | –
CCO[C@@H]1O[C@H](C(COCc2ccccc2)OCc2ccccc2)[C@H](OCc2ccccc2)[C@H]1O (stereo not given in full) | inactive | – | inactive | inactive | inactive | inactive | inactive | inactive | inactive | inactive | inactive | – | – | – | – | inactive | inactive | inactive | inactive | –
C[C@@H](c1ncncc1F)C(O)(Cn1cncn1)c1ccc(F)cc1F (stereo not given in full) | – | inactive | inactive | inactive | inactive | inactive | inactive | inactive | – | inactive | inactive | inactive | inactive | inactive | inactive | inactive | inactive | – | inactive | inactive
CC[C@@]1(O)C(=O)OCc2c1cc1n(c2=O)Cc2cc3c(CN(C)C)c(O)ccc3nc2-1 | inactive | inactive | – | – | inactive | – | – | – | inactive | inactive | inactive | – | – | – | – | – | – | – | – | inactive
CCOC(=O)[C@H](CCc1ccccc1)N[C@H]1CCc2ccccc2N(CC(=O)O)C1=O | inactive | inactive | inactive | inactive | inactive | inactive | – | – | 23.7 µM (active) | – | – | – | – | – | – | – | – | – | – | –
C=C[Si](OCC)(OCC)OCC | – | inactive | inactive | inactive | inactive | inactive | inactive | inactive | – | inactive | inactive | inactive | inactive | inactive | inactive | inactive | inactive | inactive | – | –
CC(=O)[C@]1(O)Cc2c(O)c3c(c(O)c2[C@@H](O[C@H]2C[C@H](N)[C@H](O)[C@H](C)O2)C1)C(=O)c1ccccc1C3=O | 2.66 µM (active) | inactive | inactive | – | – | inactive | – | – | – | – | – | – | – | – | – | – | – | inactive | – | –
